Test results reported in PubChem BioAssay (NCI).
This is part of a sample that, as a whole, favours compounds with a hit. Of some 83,000 tested, about 20% had one in any assay.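 Plates (96-well) were seeded with cells, treated with compound at one concentration, and incubated for 48 hours before percent growth was determined.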 Active and inactive are the calls of the source. Rule for the calls: active = growth percent below 10; inactive = the rest.

Each compound was assayed on HL-60(TB) leukemia (assay: NCI-60 one-dose screen, 48 h (100 = growth as untreated, 0 = no growth, -100 = all killed)). Conditions: 10 µM unless noted.
In the case of `CN1CCN(c2nc(C3=C(c4c[nH]c5ccccc45)C(=O)NC3=O)c3ccccc3n2)CC1`, the growth is reported as 30.7% (inactive). In the case of `O=C(Cn1cc(CSc2nc3ccccc3o2)nn1)Nc1ccc(F)cc1F`, the growth is reported as 102% (inactive). In the case of `Cc1ccsc1C(NC(=O)c1ccccc1)c1cc(Cl)c2cccnc2c1O` (stereo not given), the growth is reported as 12.4% (inactive). In the case of `N#Cc1c(Nc2cccc(Cl)c2)sc(C(=O)c2cc3cc(Cl)ccc3o2)c1N`, the growth is reported as 92.9% (inactive). In the case of `c1ccc(-c2nnc(Nc3ccc4c(c3)OCCO4)o2)c(NCc2ccncc2)c1`, the growth is reported as 6.43% (active). With `CN(CC(=O)N(Cc1ccc(C2CCCCC2)cc1)c1ccc(C(=O)NO)cc1)S(=O)(=O)c1c(F)c(F)c(F)c(F)c1F` the growth was 43.6% (inactive). `Fc1cc(Nc2ccc3c(OCCCN4CCOCC4)cccc3n2)ccc1Cl` was tested, and the growth was 39.1% (inactive). For `CC(=O)Nc1ccc2c(c1)/C(=C\C=C/c1ccc([N+](C)(C)C)cc1)c1ccccc1-2`, the growth was 43.7% (inactive). In the case of `COc1ccc(C2CC(=O)c3c(O)c(OC)c(OC)c(OC)c3O2)c(O)c1` (stereo not given), the growth is reported as 2.26% (active). `C=C(C)[C@@H]1CC[C@]2(C)[C@H](CC[C@@H]3[C@@H]([C@@](C)(O)CCC=C(C)C)CC[C@]32C)[C@@]1(C)CCC(=O)N1CCN(C)CC1` was tested, and the growth was -32.3% [100 µM] (active). `O=C(O)c1ccnc(Br)c1` was tested, and the growth was 96.5% (inactive). In the case of `CN(C)Cc1cc(C(C)(C)C)cc(Br)c1O`, the growth is reported as 123% (inactive). For `COc1cc2c3c(c4c5ccccc5[nH]c4c2c(OC)c1OC)C(=O)N(CCN1CCCCC1)C3=O`, the growth was 63% (inactive). `NC(=O)C1(N2CCCCC2)CCN(CCCC(=O)c2ccc(F)cc2)CC1` was tested, and the growth was 9.84% (active). For `Cc1nc(Nc2ccccn2)sc1C(=O)/C=C/c1ccc(Br)cc1`, the growth was 41.7% (inactive). With `C(CCCC1=NCCO1)CCCC1=NCCO1` the growth was 112% (inactive). With `O=C(C[C@@H](C(=O)NCc1cccc(C(F)(F)F)c1)N1C(=O)[C@@H](N2C(=O)OC[C@@H]2c2ccccc2)[C@H]1/C=C/c1ccccc1)NC1CCN(Cc2ccccc2)CC1` the growth was 55.3% (inactive). With `CCOC(=O)C/C(=N\Nc1cc(=O)[nH]c2ccc(Cl)cc12)C(=O)OCC` the growth was 90.6% (inactive). For `O=C(CNC(=O)c1cccc2ccccc12)Nc1ccccc1Cc1ccccc1`, the growth was -15.9% [5 µM] (active). With `CCOC(=O)N1CCc2c(sc3c2C(=O)N[C@H](c2ccc(OC)cc2)N3)C1` the growth was 99.8% (inactive). For `O=C1/C(=C\c2coc3ccccc3c2=O)c2ccccc2N1c1c(Cl)cccc1Cl`, the growth was 33.8% (inactive). With `COc1ccc2[nH]c(=O)c(CN3CCN(c4nccc(-c5ccc(Cl)cc5)n4)CC3)cc2c1` the growth was 90.1% (inactive). In the case of `Cc1nnc(-c2cc3c(ccc4ccccc43)oc2=O)c2cn(-c3ccc(Cl)cc3)nc12`, the growth is reported as 84.4% (inactive). For `COc1cc(C2CC(=O)Nc3n[nH]c(-c4ccccc4)c32)cc(OC)c1OC` (stereo not given), the growth was 39.1% (inactive). For `COc1ccccc1N1CCN(CC(O)COc2c(Br)c(Br)c(Br)c3c2OC(C)(C)C3)CC1` (stereo not given), the growth was 10.3% (inactive). In the case of `CC(=O)O.CC(=O)O.O.[Fe]`, the growth is reported as 114% (inactive). With `COc1ccc(C/C(C)=C(/c2ccc(OCCCN(C)C)cc2)c2ccc(OC(C)=O)cc2)cc1` the growth was 70.8% (inactive). In the case of `COC(=O)C(Cc1cnc[nH]1)N1CC(=O)N2[C@@H](c3ccccc3)SC[C@H]2C1=O` (stereo not given in full), the growth is reported as 90.3% (inactive). `CCCCC/C(C=C(C#N)C#N)=C/c1ccccc1` was tested, and the growth was 6.33% (active). For `COc1ccccc1S(=O)(=O)Nc1ccc2c3c(cc(CCC(=O)NCCCCNc4cccc5c4C(=O)N(C4CCC(=O)NC4=O)C5=O)cc13)C(=O)N2C` (stereo not given), the growth was -1.81% (active). `Cc1ccc(C(O)C2CC2)cc1` (stereo not given) was tested, and the growth was 99.3% (inactive). `Nc1nc(NC(=O)Nc2ccc(C(=O)O)cc2)nn1-c1ccc(S(N)(=O)=O)cc1` was tested, and the growth was 102% (inactive). In the case of `N#Cc1cccc(C2C3=C(COC3=O)N(CCO)c3cc4c(cc32)CCC4)c1` (stereo not given), the growth is reported as -27.2% (active). With `CSc1nc(-c2cccs2)c2c(N)[nH]nc2n1` the growth was 85.3% (inactive). For `C=C(C)[C@@H]1C/C=C(\COC(=O)[C@H](OC(C)=O)C(NC(=O)c2ccccc2)c2ccccc2)CC[C@H]2O[C@]2(C)CC/C=C(\C)CC1` (stereo not given in full), the growth was 29.9% [5 µM] (inactive). `C=C1C(=O)O[C@H]2[C@H]1CC/C(COC(=O)c1ccc(C(=O)O)s1)=C\CC[C@@]1(C)O[C@@H]21` was tested, and the growth was -31.4% (active). In the case of `CC(=O)Nc1ccc(O)c(C)c1`, the growth is reported as 104% (inactive). With `CC(Cc1nnc(SCC(=O)Nc2ccc(I)cc2)n1N)c1ccccc1` (stereo not given) the growth was 158% (inactive). For `Cc1nc2sc(C(=O)Nc3cccc4ncccc34)c(N)c2cc1C(C)O` (stereo not given), the growth was 33% (inactive). In the case of `N#Cc1c(C#N)c(SSc2c(C#N)c(C#N)c(N)n2-c2ccccc2)n(-c2ccccc2)c1N`, the growth is reported as 99.2% (inactive).
